Reference: PubChem BioAssay (NCI)
About 79,000 compounds went through this panel and 15% of them were active in at least one assay; those are over-represented in the sample as a whole. Active and inactive are the calls of the source. Cut-off read from the data, not from the text of the source: active = growth inhibition above about 70%; inactive = the rest.

Assay: NCI Yeast Anticancer Drug Screen. Data for the wt1 strain (AID 149);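 note: 0% = growth of vehicle-treated wt1 cultures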
Conditions: S. cerevisiae wt1 strain (SPY 50644) growth inhibition; at 11.0 µM; stronger effect = higher value
In short: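 Measured: growth of wt1 yeast under compound versus vehicle treatment, reported as inhibition.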

Row | SMILES | growth inhibition
1 | COc1cc(CSc2ccc(O)cc2)cc(O)c1O | 1% (inactive)
2 | O=C(NNc1ccccc1)c1ccc(Cl)c(Cl)c1 | 1% (inactive)
3 | C[C@]12CC[C@H](O)CC1=CC[C@@H]1C2CC[C@]2(C)C(=O)NC(=O)CC12 (some centres undefined) | -21% (inactive)
4 | CCc1c(Cl)c(C)cc(O)c1Cl | -33% (inactive)
5 | CCCC(=O)Oc1ccc(/C=N/NC(N)=S)nc1 | 1% (inactive)
6 | Cc1nc2ccccc2nc1NNc1ccccc1 | 14% (inactive)

Same assay, conditions: S. cerevisiae wt1 strain (SPY 50644) growth inhibition; at 33.0 µM; stronger effect = higher value

Row | SMILES | growth inhibition
7 | CN(C)c1ccc(C2CC(C)(O)Oc3cc4c(cc32)OCO4)cc1 (centres undefined) | 1% (inactive)
8 | C[Si](C)(C)/C=C/CCNC(C#N)c1ccccc1 (centres undefined) | 35% (inactive)
9 | CN(C)CCOC1(Cc2ccc(F)cc2)CCC(C(C)(C)C)CC1 (centres undefined) | -5% (inactive)
10 | CC(=O)Nc1ccc2c(c1)Cc1cc(N=C3C=CC(=O)O3)ccc1-2 | 99% (active)
11 | O=C1C=C(Cl)C(=O)C(c2ccc(Cl)cc2)=C1 | 97% (active)
12 | CNCCCNc1c2ccccc2nc2cccc([N+](=O)[O-])c12 | 92% (active)
13 | CC(C)OC(=O)c1ccc(CCc2cc(O)c(Br)cc2O)cc1 | 27% (inactive)
14 | CCc1cc(O)c(Cl)c(C)c1Cl | 20% (inactive)
15 | C(=Nc1ccc(-c2cc(-c3ccccc3)nc3ccc4ccccc4c23)cc1)c1ccccc1 | 31% (inactive)
16 | CSc1nc(C)c(CCOC(C)=O)c(N=P(c2ccccc2)(c2ccccc2)c2ccccc2)n1 | -3% (inactive)
17 | CS(=O)(=O)SCc1ccc([N+](=O)[O-])cc1 | 99% (active)
18 | COC1=C(OC)C(=O)C(Sc2ccc3ccccc3c2)=CC1=O | 94% (active)
19 | Cc1cc(-c2cc(C)c(O)c(C(C)(C)C)c2)cc(C(C)(C)C)c1O | 6% (inactive)
20 | Nc1cc(N)c(N=Nc2cccc3c(S(=O)(=O)O)cccc23)cc1N=Nc1cc([N+](=O)[O-])ccc1O | 8% (inactive)
21 | Nc1ccc(F)cc1S | 92% (active)
22 | Brc1ccccc1-c1ncc(-c2ccccc2)o1 | 21% (inactive)
23 | COc1cc(C2SCC(=O)N2c2ccc(-c3ccc(-n4c(-c5ccccc5)nc5ccccc5c4=O)cc3)cc2)ccc1O (centres undefined) | -4% (inactive)
24 | COc1cc(CSc2ccc(O)cc2)cc(O)c1O | -2% (inactive)
25 | O=C(NNc1ccccc1)c1ccc(Cl)c(Cl)c1 | 16% (inactive)
26 | C[C@]12CC[C@H](O)CC1=CC[C@@H]1C2CC[C@]2(C)C(=O)NC(=O)CC12 (some centres undefined) | 55% (inactive)
27 | CCc1c(Cl)c(C)cc(O)c1Cl | -33% (inactive)
28 | CCCC(=O)Oc1ccc(/C=N/NC(N)=S)nc1 | -19% (inactive)
29 | Cc1nc2ccccc2nc1NNc1ccccc1 | 17% (inactive)

Same assay, conditions: S. cerevisiae wt1 strain (SPY 50644) growth inhibition; at 100.0 µM; stronger effect = higher value

Row | SMILES | growth inhibition
30 | CN(C)c1ccc(C2CC(C)(O)Oc3cc4c(cc32)OCO4)cc1 (centres undefined) | 7% (inactive)
31 | C[Si](C)(C)/C=C/CCNC(C#N)c1ccccc1 (centres undefined) | 95% (active)
32 | CN(C)CCOC1(Cc2ccc(F)cc2)CCC(C(C)(C)C)CC1 (centres undefined) | 95% (active)
33 | CC(=O)Nc1ccc2c(c1)Cc1cc(N=C3C=CC(=O)O3)ccc1-2 | 99% (active)
34 | O=C1C=C(Cl)C(=O)C(c2ccc(Cl)cc2)=C1 | 97% (active)
35 | CNCCCNc1c2ccccc2nc2cccc([N+](=O)[O-])c12 | 97% (active)
36 | CC(C)OC(=O)c1ccc(CCc2cc(O)c(Br)cc2O)cc1 | 98% (active)
37 | CCc1cc(O)c(Cl)c(C)c1Cl | 87% (active)
38 | C(=Nc1ccc(-c2cc(-c3ccccc3)nc3ccc4ccccc4c23)cc1)c1ccccc1 | 57% (inactive)
39 | CSc1nc(C)c(CCOC(C)=O)c(N=P(c2ccccc2)(c2ccccc2)c2ccccc2)n1 | 92% (active)
40 | CS(=O)(=O)SCc1ccc([N+](=O)[O-])cc1 | 98% (active)
41 | COC1=C(OC)C(=O)C(Sc2ccc3ccccc3c2)=CC1=O | 92% (active)
42 | Cc1cc(-c2cc(C)c(O)c(C(C)(C)C)c2)cc(C(C)(C)C)c1O | 70% (active)
43 | Nc1cc(N)c(N=Nc2cccc3c(S(=O)(=O)O)cccc23)cc1N=Nc1cc([N+](=O)[O-])ccc1O | 19% (inactive)
44 | Nc1ccc(F)cc1S | 99% (active)
